In PubChem BioAssay (Tox21):
A number with no mark means an inactive call. The source made the active and inactive calls. Calls follow the shape of the full dose curve.

What follows are molecules tested against Acetylcholinesterase (Homo sapiens) (UniProt P22303) (assay: Acetylcholinesterase (AChE) small molecule antagonists: enzyme-based qHTS assay with human liver microsomes (AID 1347399; also: nearly all actives have a fitted effect of over 60% in size)). Conditions: Potency: qHTS inhibition; outcome: qHTS inhibition; series mostly up to 115 µM; activity change, negative = inhibition: at the top concentration.
Summary of the method: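 Recombinant human AChE (50 mU/mL in the enzyme mix) and human liver microsomes (0.25 mg/mL final) were preincubated with compound and NADPH (0.25 mg/mL final) for 30 min at 37 C. Acetylthiocholine/DTNB was then added; thiocholine was read colorimetrically after 10 min at room temperature.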
% is scaled to controls: 0 for no effect and ±100 for the full control effect.

Chain of Acetylcholinesterase (Homo sapiens) (P22303 whole entry, looked up): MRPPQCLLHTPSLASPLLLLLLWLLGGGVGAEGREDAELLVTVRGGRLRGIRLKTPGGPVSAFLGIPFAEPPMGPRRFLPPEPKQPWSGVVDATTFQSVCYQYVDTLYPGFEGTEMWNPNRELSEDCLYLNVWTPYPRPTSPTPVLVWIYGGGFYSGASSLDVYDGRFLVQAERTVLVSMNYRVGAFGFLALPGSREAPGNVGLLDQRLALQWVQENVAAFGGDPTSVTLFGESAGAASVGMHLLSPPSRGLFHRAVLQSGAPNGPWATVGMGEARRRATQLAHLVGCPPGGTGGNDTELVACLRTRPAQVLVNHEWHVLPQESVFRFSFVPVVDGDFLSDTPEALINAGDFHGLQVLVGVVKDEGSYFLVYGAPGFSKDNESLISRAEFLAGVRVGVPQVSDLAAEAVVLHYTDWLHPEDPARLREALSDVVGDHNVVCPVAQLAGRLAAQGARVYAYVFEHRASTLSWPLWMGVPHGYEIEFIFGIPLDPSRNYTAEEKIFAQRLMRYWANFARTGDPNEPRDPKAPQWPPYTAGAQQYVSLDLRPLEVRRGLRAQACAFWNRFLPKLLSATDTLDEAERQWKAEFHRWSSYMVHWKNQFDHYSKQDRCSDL

Compound	activity change, negative = inhibition	Potency
Nc1nc(N)c2nc(CNc3ccc(C(=O)N[C@@H](CCC(=O)O)C(=O)O)cc3)cnc2n1	7.08%	–
Cc1ccc(C(C)C)cc1	–	inactive
O=C(O)CSCC(=O)NC1CCSC1=O (configuration not stated)	0.336% [at 53 µM]	–
C[C@]12CCC(=O)C=C1CC[C@@H]1[C@@H]2[C@@H](O)C[C@@]2(C)[C@H]1CC[C@]2(O)C(=O)CO	–	inactive
CN(C)CCC(c1ccccc1)c1ccccn1 (configuration not stated)	–	inactive
CCCCCCCCCCCCC	0.739%	–
C=CC(=C)CCC=C(C)C	-6.75%	–
CCCOc1ccc2nc(NC(=O)OC)[nH]c2c1	-0.837% [at 53 µM]	–
Cc1cc(C)cc(O)c1	–	inactive
OC[C@H]1O[C@@H]2O[C@H]3[C@H](O)[C@@H](O)[C@@H](O[C@H]4[C@H](O)[C@@H](O)[C@@H](O[C@H]5[C@H](O)[C@@H](O)[C@@H](O[C@H]6[C@H](O)[C@@H](O)[C@@H](O[C@H]7[C@H](O)[C@@H](O)[C@@H](O[C@H]8[C@H](O)[C@@H](O)[C@@H](O[C@H]1[C@H](O)[C@H]2O)O[C@@H]8CO)O[C@@H]7CO)O[C@@H]6CO)O[C@@H]5CO)O[C@@H]4CO)O[C@@H]3CO	–	inactive
COc1ccc2c(c1)c(CC(=O)OCC(=O)O)c(C)n2C(=O)c1ccc(Cl)cc1	1.85% [at 53 µM]	–
Nc1ccc(S(=O)(=O)NCc2ccccc2)cc1	0.704% [at 53 µM]	–
CCCCCCCCCCC(CO)CCCCCCCC (configuration not stated)	–	inactive
CCn1cc(C(=O)O)c(=O)c2cnc(N3CCNCC3)nc21	-7.79% [at 53 µM]	–
O=C(O)c1cn(C2CC2)c2cc(Cl)c(F)cc2c1=O	0.225% [at 53 µM]	–
CCCCCCCCCCCCCBr	0.162%	–
CCOCCn1c(C2CCN(CCc3ccc(C(C)(C)C(=O)O)cc3)CC2)nc2ccccc21	-0.249% [at 53 µM]	–
